Most compounds without a hit are left out; they make up all but 21% or so of the library.
NS1 inh: qHTS Assay for Inhibitors of Influenza NS1 Protein Function; Potency, µM (doses to about 46.1 µM), without a hit: top-dose activity, positive = more growth; actives 0.4% (n = 270,000); calls by dose curve; note: potency is the fitted concentration of half-maximal effect; actives are rising curves; nearly all actives have a fitted effect of over 50% in size
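Growth recovery, yeast-based: influenza A NS1 expressed in S. cerevisiae causes slow growth, and suppressors are detected by OD600. The parent strain without NS1 is used as positive control.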
Shiga toxin inh: A qHTS for Small Molecule Inhibitors of Shiga Toxin; Vero cells, Shiga toxin protein synthesis inhibition reporter; inhibition, % at 38.7 µM; actives 9.2% (n = 290,000); AID 2315, 2010; in the data active = inhibition mostly above about 28%, no sharp cut-off; inactive = mostly below about 43%; note: 0% is about no effect
Cycloheximide cs: Cycloheximide Counterscreen for Small Molecule Inhibitors of Shiga Toxin; cell reporter, cycloheximide protein synthesis inhibition counterscreen; max response, %; actives 12% (n = 300,000); AID 2314, 2010; in the data active = max response mostly above about 13%, no sharp cut-off; inactive = mostly below about 14%; note: read at 38.3 µM for the half of the compounds with a filed dose; 0% is about no effect
Pf growth 96h: Primary qHTS for delayed death inhibitors of the malarial parasite plastid, 96 hour incubation | actives 6.9% (n = 320,000) | Potency, µM (titrated, usually from 28.7 µM), for the others: top-dose activity change, negative = inhibition, hits mostly inhibitors | P. falciparum luciferase reporter growth, 96 h | AID 504834, 2011; note: potency is the fitted concentration of half-maximal effect; % is set by controls: 0 for no effect and ±100 for the full control effect
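P. falciparum expressing integrated firefly luciferase, in erythrocytes at 2% hematocrit, 0.05% parasitemia, incubated with compounds 96 h at 37 C, 5% CO2. Growth inhibition read as loss of luminescence; two-generation exposure targets delayed-death apicoplast inhibitors.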
SARS PLP yeast: qHTS of Yeast-based Assay for SARS-CoV PLP; Potency, µM (titrated, usually from 32.9 µM), for the others: at the highest dose activity, positive = growth rescue, most hits filed as activators; actives 0.19% (n = 330,000); S. cerevisiae expressing SARS-CoV PLpro, growth rescue; calls by dose curve; note: potency is the fitted concentration of half-maximal effect; 0% is about no effect; nearly all actives have a fitted effect of over 55% in size
Pf growth 48h: Primary qHTS for delayed death inhibitors of the malarial parasite plastid, 48 hour incubation; P. falciparum luciferase growth in erythrocytes, 48 h; actives 5.9% (n = 310,000); Potency, µM (top dose mostly 28.7 µM), without a hit: top-dose activity change, negative = inhibition, most hits filed as inhibitors; note: potency is the fitted concentration of half-maximal effect; % is set by controls: 0 for no effect and ±100 for the full control effect
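Cell-based growth assay: transgenic P. falciparum expressing firefly luciferase, cultured in red cells within RPMI 1640 containing 0.5% w/v Albumax, 24 mM bicarbonate and gentamycin. A drop in luciferase activity indicates inhibition.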
Numbers without * were called inactive; i = inactive; ? = inconclusive; nt = no result shown; [ ] = dose if it differs, or a comment. Unless noted, calls come from the whole dose curve; as a rule, active = well fitted inhibition curve with a large enough effect; inconclusive = small, poorly fitted or top-dose-only effect, or another doubt; inactive = no such curve, though single readings can be large or run the other way.

SMILES	NS1 inh	Shiga toxin inh	Cycloheximide cs	Pf growth 96h	SARS PLP yeast	Pf growth 48h
c1ccc2c(c1)Cn1nc(Cc3nc4c(s3)CCCC4)nc1-2	-47.1%	74.2*	34.8*	14.5%	3.0%	26.1%
O=C(COC(=O)CSc1ccc2ccccc2c1Br)NC1CC1	nt	-19.7	-2.1	14.2%	-1.8%	?
COc1ccc(S(N)(=O)=O)cc1C(=O)OCC1CCCCC1	-21.2%	-5.4	-5.3	-12.4%	-5.1%	17.9%
O=C(c1ccccc1[N+](=O)[O-])N(CCc1ccccc1)Cc1ccccc1	-0.5%	-7.9	4.7	?	-0.8%	-6.8%
COc1cccc(C(C(=O)NC2CCCC2)N(C(=O)c2ccco2)c2ccc(C(C)=O)cc2)c1OC (stereo not given)	-3.5%	5.6	3.7	-6.0%	-2.1%	?
CC1(NC(=O)CCNC(=O)c2ccc(C(C)(C)C)cc2)CCS(=O)(=O)C1 (stereo not given)	nt	nt	nt	4.3%	-4.9%	2.7%
Cn1c(=NC(=O)c2ccccc2[N+](=O)[O-])sc2cccc(F)c21	6.8%	162.0*	63.3*	235.7%	0.3%	151.4%
Oc1ccc(/C=N/NC(=S)N/N=C/c2ccc(O)cc2)cc1	17.2%	61.9*	40.3*	5.5%	0.5%	75.4%
COc1cccc(/C=N/n2c(C)nc3ccccc32)c1OC	-54.5%	37.9*	20.8	38.4%	-8.1%	1.8%
O=C(NCCN1CCCCCC1)C1CCCN1S(=O)(=O)c1cccc2nsnc12 (stereo not given)	0.8%	15.2	1.6	?	0.8%	1.65µM*
COc1ccc(C[C@@H]2CN3C(=NC[C@@H]3Cc3ccc(O)cc3)N2C[C@H](C)NC(=O)CCC2CCCCC2)cc1	2.4%	20.6	-3.3	0.738µM*	0.9%	1.17µM*
CCOC(=O)c1oc2ccccc2c1NC(=O)c1ccc(S(=O)(=O)N(C)C)cc1	-6.4%	-2.2	1.2	68.3%	-4.1%	?
CC(C)Cn1c(-c2ccc(F)cc2)n[nH]c1=S	7.4%	-1.0	-3.8	24.6%	-7.5%	22.2%
COc1cccc(-c2nc(-c3ccccn3)no2)c1OC	-4.1%	134.4*	37.3*	-12.7%	0.8%	63.8%
CCN(C(=O)COC(=O)C1CC1C)c1c(N)n(Cc2ccccc2)c(=O)[nH]c1=O (stereo not given)	nt	nt	nt	5.9%	-2.1%	-19.8%
CCCCCn1cnc2c(sc3nc4c(cc32)CSC(C)(C)C4)c1=O	7.9%	149.6*	61.3*	160.2%	-11.5%	89.5%
CCCCn1c2c(c(=O)n(C)c1=O)C(c1ccc(OC)cc1)N1CCCCCC1=N2 (stereo not given)	-34.5%	-13.0	-3.7	7.38µM*	-3.2%	?
CNC(=O)COC(=O)c1ccc([N+](=O)[O-])cc1Cl	-5.4%	-2.7	-1.8	22.4%	16.1%	14.6%
CCOC(=O)C1CCCN(C(=O)c2ccc3nc(-c4ccccc4)c(-c4ccccc4)nc3c2)C1 (stereo not given)	14.0%	-6.7	10.5	13.1µM*	1.0%	?
COc1ccc(CC(=O)NCC(=O)NC(Cc2ccccc2)C(=O)O)cc1 (stereo not given)	1.3%	-3.3	-4.2	26.8%	-3.8%	-2.3%[0.00184 µM]
COc1ccccc1/C=C/C=N/NC(=O)Cc1cccn1C	18.1%	26.5	-1.8	-4.2%	-2.1%	20.8%
O=C(COC(=O)c1cc(S(=O)(=O)N2CCCCC2)ccc1N1CCOCC1)c1ccccc1	nt	nt	nt	?	-2.3%	8.28µM*
CCOC(=O)CNC(=S)n1ncnc1N	nt	-13.4	-2.7	7.9%	-1.6%	18.7%
COc1cc(/C=C/C(=O)c2ccc3c(c2)OCCO3)cc(OC)c1OC	-25.2%	4.3	-1.0	-24.6%	-7.5%	?
COc1cc(-c2nc(CN3CCN(c4ncccn4)CC3)c(C)o2)ccc1F	-4.3%	36.1	16.9	-95.3%	-1.4%	-3.1%
SMILES	NS1 inh	Shiga toxin inh	Cycloheximide cs	Pf growth 96h	SARS PLP yeast	Pf growth 48h
Cc1ccc2cc(C#N)c(N3CCCN(C(=O)C4CCCO4)CC3)nc2c1 (stereo not given)	-8.0%	0.1	-2.6	?	-0.5%	2.94µM*
CCN(Cc1cc(Cl)cc(C)c1O)Cc1c(O)ccc2ccccc12	-5.4%	nt	nt	nt	nt	nt
O=C(CSc1nnc(Cc2ccccc2)o1)c1ccc(F)cc1	-1.8%	19.1	8.0*	21.6%	-0.2%	23.9%
O=C(Cc1csc(NC(=O)Nc2ccc(Cl)cc2)n1)NCc1cccnc1	nt	nt	nt	6.6%	-0.4%	?
CNC(=O)c1c[nH]c2ccc(S(=O)(=O)Nc3ccccc3F)cc2c1=O	7.7%	-2.7	-0.4	?	-2.3%	-22.7%
O=C(Nc1ccccc1)C(=O)c1c[nH]c2ccccc12	-15.6%	67.1*	30.8*	25.2%	-2.7%	252.1%
Cc1ccccc1OCCCCn1c(CO)nc2ccccc21	nt	-2.9	-2.8	?	-2.6%	?
NCCCC[C@H]1CNC(=O)C(=O)N1CCC12CC3CC(CC(C3)C1)C2	5.7%	1.8	-3.3	7.38µM*	0.1%	11.7µM*
O=C(NCC1CCCO1)c1cc2c([nH]c3ccccc32)c(-c2cccc(Br)c2)n1 (stereo not given)	-20.9%	-4.7	-1.9	3.7µM*	-15.8%	?
O=C(Nc1nc(-c2cc(Cl)sc2Cl)cs1)c1cccs1	-45.7%	31.2	11.4*	-51.0%	-22.3%	?
Cc1cccc2cc3c(N)c(C#N)sc3nc12	-14.3%	17.6	12.0	nt	-0.8%	?
O=C(NCc1ccc2c(c1)OCO2)C(=O)Nc1ccccc1	10.4%	90.5*	22.1*	4.0%	1.7%	103.8%
c1ccc(C2Nc3ccccc3-c3nc4ccccc4n32)cc1 (stereo not given)	-125.3%	57.0	31.1*	nt	-25.1%	?
C=CCc1ccc(OCCCCNC2CCCC2)c(OC)c1	-0.8%	-13.7	-4.0	21.6%	0.3%	-19.4%
COc1cc(/C=N/NC(=O)c2ccncc2)ccc1OC(=O)c1ccc([N+](=O)[O-])cc1	17.9%	-12.3	-3.5	250.4%	2.0%	11.8%
CCCC(=O)Nc1nc2c(s1)COc1ccccc1-2	-19.8%	31.2*	24.3*	51.8%	-15.9%	85.5%
COCCCNC(=S)Nc1c(C)cc(C)cc1C	0.0%	21.0	-2.5	-12.1%	1.3%	13.5%
COc1cc(S(=O)(=O)NCC2COCCO2)ccc1-n1cnnn1 (stereo not given)	5.3%	-20.0	3.8	11.7µM*	0.1%	-16.9%
Cc1ccc(CN2CC(C(=O)Nc3ccc(F)c([N+](=O)[O-])c3)CC2=O)cc1 (stereo not given)	-2.4%	-8.6	4.8	-1.1%	-0.3%	-21.6%
Cc1nc2sc(C(=O)Nc3ccccc3)c(N)c2c(C)c1[N+](=O)[O-]	nt	90.9*	49.7*	?	-4.9%	191.8%
COc1ccc(CCN(C)C(=O)c2ccc(C)c(S(=O)(=O)N3CCCCC3)c2)cc1OC	nt	nt	nt	?	3.4%	?

Screens: PubChem BioAssay, National Center for Advancing Translational Sciences (NCATS)
